The source of these data is PubChem BioAssay (EPA / NIEHS).

A short description of assay [1]: TOX21_p53_BLA_p2_viability: Viability Assessment in the Tox21 HCT-116 p53 Agonism Beta-lactamase Assay, Phase 2 (AID 2283591).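 Further: actives lower the ATP signal meaning cytotoxicity.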 In short, it runs like this:
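Cytotoxicity readout: CellTiter-Glo ATP luminescence, 30 min at room temperature, after the beta-lactamase read. Cells were HCT116 exposed 16 h at 37C to compounds pin-transferred at 217-fold dilution from DMSO stocks.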

Assay [2] concerns the target Cellular tumor antigen p53 (Homo sapiens) (UniProt P04637). Put plainly: TOX21_p53_BLA_p2_ratio: Tox21 HCT-116 p53 Agonism Beta-lactamase Assay, Ratio, Phase 2 (AID 2283592). In short, it runs like this: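 Readout: blue/green (460/530 nm) FRET emission ratio after 2 h CCF4-AM loading at room temperature, excitation 405 nm. HCT116 p53 bla cells, 16 h compound exposure at 37C, 5% CO2; agonist direction fitted against DMSO baseline.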

Assay [3] can be described thus: TOX21_p53_BLA_p3_viability: Viability Assessment in the Tox21 HCT-116 p53 Agonism Beta-lactamase Assay, Phase 3 (AID 2283593).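 Further: cells exposed to compound for 16 h before reading.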 In short, it runs like this:
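Cellular ATP was quantified by CellTiter-Glo luminescence, read after 30 min at room temperature. Beforehand, HCT116 cells (4000/well) received compound 5 h post-seeding, 217-fold diluted from DMSO, then incubated 16 h at 37C.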

Assay [4] deals with Cellular tumor antigen p53 (Homo sapiens) (UniProt P04637). Put plainly: TOX21_p53_BLA_p3_ratio: Tox21 HCT-116 p53 Agonism Beta-lactamase Assay, Ratio, Phase 3 (AID 2283596). In a few lines:
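Cells were seeded at 4000/well, rested 5 h at 37C, then dosed with DMSO compound solutions (217-fold dilution) for 16 h. CCF4-AM substrate was loaded for 2 h at room temperature, and the 460/530 nm emission ratio was fitted for gain of signal versus DMSO.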

Assay [5] in a line: TOX21_p53_BLA_p4_viability: Viability Assessment in the Tox21 HCT-116 p53 Agonism Beta-lactamase Assay, Phase 4 (AID 2283597).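 Further: hits lower the luminescence signal meaning cytotoxicity.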 In short, it runs like this:
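ATP content by CellTiter-Glo luminescence, 30 min RT, read after the beta-lactamase ratio step. Cells: HCT116, 4000/well, compound added after 5 h, exposure 16 h at 37C. Signal loss = reduced viability.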

The target in assay [6] is Cellular tumor antigen p53 (Homo sapiens) (UniProt P04637). Put plainly: TOX21_p53_BLA_p5_ratio: Tox21 HCT-116 p53 Agonism Beta-lactamase Assay, Ratio, Phase 5 (AID 2283599). In short, it runs like this: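 Beta-lactamase reporter ratio (blue 460 nm over green 530 nm, 405 nm excitation) after 2 h CCF4-AM loading, in HCT-116 cells exposed 16 h at 37 C to compounds pinned at 217-fold dilution. Increases relative to DMSO baseline scored.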
Chain of Cellular tumor antigen p53 (Homo sapiens) (P04637 whole entry, looked up): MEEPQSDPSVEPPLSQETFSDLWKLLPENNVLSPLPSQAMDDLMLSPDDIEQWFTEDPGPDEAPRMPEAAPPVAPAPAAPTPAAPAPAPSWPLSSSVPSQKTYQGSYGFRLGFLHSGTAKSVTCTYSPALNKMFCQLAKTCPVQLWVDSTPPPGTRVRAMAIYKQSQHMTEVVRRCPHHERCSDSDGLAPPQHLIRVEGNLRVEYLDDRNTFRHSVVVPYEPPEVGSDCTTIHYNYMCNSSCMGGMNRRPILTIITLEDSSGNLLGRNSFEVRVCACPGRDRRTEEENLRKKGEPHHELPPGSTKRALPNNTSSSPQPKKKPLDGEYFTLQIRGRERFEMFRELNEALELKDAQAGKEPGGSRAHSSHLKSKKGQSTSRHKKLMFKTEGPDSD

The nature of assay [7]: TOX21_p53_BLA_p5_viability: Viability Assessment in the Tox21 HCT-116 p53 Agonism Beta-lactamase Assay, Phase 5 (AID 2283600). In a few lines: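 ATP luminescence (CellTiter-Glo, 30 min, RT) served as the viability read-out, with loss of signal indicating cytotoxicity. Compounds in DMSO were pinned at a 217-fold dilution onto 4000 cells/well and incubated 16 h, 37C.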
Assay [8] concerns the target Cellular tumor antigen p53 (Homo sapiens) (UniProt P04637). Kind of assay: TOX21_p53_BLA_p4_ratio: Tox21 HCT-116 p53 Agonism Beta-lactamase Assay, Ratio, Phase 4 (AID 2283601). In short, it runs like this: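 Signal is the blue/green (460nm/530nm) ratio of cleaved versus uncleaved CCF4-AM substrate, read after 2 h substrate loading. Cells were HCT116 carrying the p53-responsive beta-lactamase reporter, dosed 16 h at 37C, 5% CO2; CellTiter-Glo measured in parallel.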

In assay [9] the target is CCAAT/enhancer-binding protein beta (Homo sapiens) (UniProt P17676). Put plainly: ATG_C_EBP_CIS: Attagene CIS-FACTORIAL HepG2 Assay for human CCAAT/Enhancer Binding Protein (C/EBP) beta (AID 2282927; active means hit-call score of the fitted dose curve at least 0.9, where 1 is the maximum; inactive means score below 0.9). The conditions noted are these: HepG2 Attagene cis-factorial transcription factor reporter; actives raise or lower the signal. In a few lines:
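Endogenous transcription factor activity in human liver HepG2 cells is inferred from induction of a CEBPB-linked reporter mRNA. Exposure lasts 24 h; activity is fitted in both directions relative to DMSO.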

A short description of assay [10]: ATG_CMV_CIS: Attagene CIS-FACTORIAL HepG2 Assay for human CMV (Internal Marker) (AID 2282928; active means hit-call score of the fitted dose curve at least 0.9, where 1 is the maximum; inactive means score below 0.9;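 further: endpoint acts as a background internal control marker rather than a target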). The note with it: HepG2 CMV promoter reporter, transcription factor profiling; actives raise or lower the signal. In a few lines:
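Fluorescence intensity of RT-PCR-derived reporter fragments, resolved by capillary electrophoresis, gives the signal. HepG2 liver cells bearing transfected cis-element reporters were treated 24 h; activity in either direction was fit relative to DMSO-treated controls.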

Assay [11] in a line: ATG_BRE_CIS: Attagene CIS-FACTORIAL HepG2 Assay for human Bone Morphogenetic Protein (BMP) Response Element (BRE) (AID 2282933; active means hit-call score of the fitted dose curve at least 0.9, where 1 is the maximum; inactive means score below 0.9). The conditions noted are these: HepG2 BMP response element reporter, Attagene transcription factor profiling; actives raise or lower the signal. In a few lines:
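Read-out: reporter mRNA induction quantified by RT-PCR and capillary electrophoresis after 24 h chemical exposure of transfected HepG2 cells. Endogenous factor activity on the BMP response element; gain or loss fitted against DMSO baseline.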

Assay [12] in a line: ATG_E_Box_CIS: Attagene CIS-FACTORIAL HepG2 Assay for human Enhancer Box (E-box) (AID 2282936; active means hit-call score of the fitted dose curve at least 0.9, where 1 is the maximum; inactive means score below 0.9). The note with it: HepG2 E-box cis-reporter transcription, actives raise or lower the signal. In a few lines:
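E-box-driven reporter transcripts measured in transiently transfected HepG2 after 24 h exposure: RNA reverse-transcribed, PCR-amplified, fluorescently labelled, digested and resolved by capillary electrophoresis. Gain or loss relative to DMSO.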

Assay [13] is described as follows: ATG_M_19_CIS: Attagene CIS-FACTORIAL HepG2 Assay for M19 Transcription Factor (Internal Marker) (AID 2282939; active means hit-call score of the fitted dose curve at least 0.9, where 1 is the maximum; inactive means score below 0.9). The note with it: HepG2 Attagene CIS-FACTORIAL M19 internal marker reporter; actives raise or lower the signal. In a few lines:
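Readout: fluorescent reporter-transcript fragments by capillary electrophoresis after RT-PCR. Human HepG2 liver cells carried transfected MRTU constructs reporting endogenous transcription-factor activity; exposure 24 h. Gain or loss of signal fitted relative to DMSO.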

Assay [14] in a line: ATG_GATA_CIS: Attagene CIS-FACTORIAL HepG2 Assay for human GATA Binding Protein (AID 2282944; active means hit-call score of the fitted dose curve at least 0.9, where 1 is the maximum; inactive means score below 0.9). The note with it: HepG2 GATA cis-element reporter, Attagene multiplex mRNA; actives raise or lower the signal. In a few lines: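 Read-out: fluorescent reporter mRNA fragments resolved by capillary electrophoresis after RT-PCR. Human liver HepG2 cells carried transiently transfected cis-regulated reporter constructs; chemicals incubated 24 h; gain or loss of signal fitted relative to DMSO.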

A short description of assay [15]: ATG_ISRE_CIS: Attagene CIS-FACTORIAL HepG2 Assay for human Interferon Regulatory Factor 1 (IRF1) binding to an Interferon-Stimulated Response Element (ISRE) (AID 2282948; active means hit-call score of the fitted dose curve at least 0.9, where 1 is the maximum; inactive means score below 0.9). The note with it: HepG2 ISRE cis-reporter (Attagene), mRNA transcription readout; actives raise or lower the signal. In short, it runs like this:
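Signal reflects induction or loss of ISRE-linked reporter mRNA in transiently transfected HepG2 cells after a 24 h treatment, detected by fluorescent RT-PCR fragments on capillary electrophoresis and normalised to DMSO.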

The nature of assay [16]: ATG_M_32_CIS: Attagene CIS-FACTORIAL HepG2 Assay for M32 Transcription Factor (Internal Marker) (AID 2282949; active means hit-call score of the fitted dose curve at least 0.9, where 1 is the maximum; inactive means score below 0.9;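 further: background control marker of the multiplexed CIS panel rather than a real target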). The note with it: HepG2 Attagene cis-factorial M32 reporter, mRNA; actives raise or lower the signal. In short, it runs like this: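 HepG2 transfectants (cis-regulated reporter transcription units) dosed 24 h. Reporter mRNA by RT-PCR plus CE, analysed as gain or loss relative to DMSO.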

Assay [17] in a line: ATG_M_06_CIS: Attagene CIS-FACTORIAL HepG2 Assay for M06 Transcription Factor (Internal Marker) (AID 2282950; active means hit-call score of the fitted dose curve at least 0.9, where 1 is the maximum; inactive means score below 0.9). The conditions noted are these: HepG2 Attagene CIS-FACTORIAL M06 internal marker reporter; actives raise or lower the signal. In a few lines:
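Terse: HepG2, transient MRTU transfection (FuGene 6), 24 h dosing; total RNA, oligo(dT) RT, PCR, FAM label, HpaI cut, capillary electrophoresis; bidirectional fit vs DMSO baseline; background-control endpoint.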

Assay [18] can be described thus: ATG_MRE_CIS: Attagene CIS-FACTORIAL HepG2 Assay for human Metal Responsive Element (MRE) (AID 2282954; active means hit-call score of the fitted dose curve at least 0.9, where 1 is the maximum; inactive means score below 0.9). The note with it: HepG2 MRE cis-reporter transcription, Attagene multiplex; actives raise or lower the signal. In a few lines: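 Endogenous MRE-dependent transcription read as reporter mRNA in transiently transfected human HepG2 cells at 24 h. RNA reverse-transcribed, PCR-amplified, labelled and resolved by capillary electrophoresis; gain or loss relative to DMSO.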

The target of assay [19] is Paired box protein Pax-6 (Homo sapiens) (UniProt P26367). Kind of assay: ATG_Pax6_CIS: Attagene CIS-FACTORIAL HepG2 Assay for human Paired Box 6 (PAX6) (AID 2282956; active means hit-call score of the fitted dose curve at least 0.9, where 1 is the maximum; inactive means score below 0.9). The conditions noted are these: HepG2 CIS-FACTORIAL PAX6 reporter transcription, RNA readout; actives raise or lower the signal. In short, it runs like this: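 Values derive from bidirectional curve fitting of reporter mRNA signal relative to DMSO. HepG2 cells bearing transfected cis-regulated MRTUs were exposed for 24 h; transcripts were read by RT-PCR and capillary electrophoresis.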
Chain of Paired box protein Pax-6 (Homo sapiens) (P26367 whole entry, looked up): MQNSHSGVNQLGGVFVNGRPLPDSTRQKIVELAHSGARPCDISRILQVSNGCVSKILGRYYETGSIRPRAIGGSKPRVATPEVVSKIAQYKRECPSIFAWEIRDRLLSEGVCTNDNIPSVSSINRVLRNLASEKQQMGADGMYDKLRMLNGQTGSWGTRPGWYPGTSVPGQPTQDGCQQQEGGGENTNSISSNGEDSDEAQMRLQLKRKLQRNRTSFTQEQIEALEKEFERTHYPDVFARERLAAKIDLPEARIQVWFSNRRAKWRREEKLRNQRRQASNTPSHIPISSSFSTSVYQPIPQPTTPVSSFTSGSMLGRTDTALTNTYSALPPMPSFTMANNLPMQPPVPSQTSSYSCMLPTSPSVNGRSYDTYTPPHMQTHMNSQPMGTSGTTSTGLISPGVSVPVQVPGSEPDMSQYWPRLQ

The nature of assay [20]: ATG_PXRE_CIS: Attagene CIS-FACTORIAL HepG2 Assay for human Pregnane X Receptor Element (PXRE) (AID 2282957; active means hit-call score of the fitted dose curve at least 0.9, where 1 is the maximum; inactive means score below 0.9). The note with it: HepG2 Attagene CIS-FACTORIAL PXRE reporter, mRNA; actives raise or lower the signal. In a few lines: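 Read-out: fluorescence of reporter-specific RT-PCR products resolved by capillary electrophoresis, fitted bidirectionally relative to DMSO. Human HepG2 liver cells carried transfected cis-promoter reporter units and were exposed to chemicals for 24 h.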

Results filed as inconclusive are left out. More than one record can exist for a structure, and the calls need not agree. The source made the active and inactive calls. How the source made its calls, unless noted: active means hit-call score of the fitted dose curve at least 0.9, where 1 is the maximum; inconclusive means response in the unintended direction; inactive means score below 0.9.

A word on the AC50: it is the midpoint of the concentration-response curve, whichever way the signal moves.

Chain of CCAAT/enhancer-binding protein beta (Homo sapiens) (P17676 whole entry, looked up): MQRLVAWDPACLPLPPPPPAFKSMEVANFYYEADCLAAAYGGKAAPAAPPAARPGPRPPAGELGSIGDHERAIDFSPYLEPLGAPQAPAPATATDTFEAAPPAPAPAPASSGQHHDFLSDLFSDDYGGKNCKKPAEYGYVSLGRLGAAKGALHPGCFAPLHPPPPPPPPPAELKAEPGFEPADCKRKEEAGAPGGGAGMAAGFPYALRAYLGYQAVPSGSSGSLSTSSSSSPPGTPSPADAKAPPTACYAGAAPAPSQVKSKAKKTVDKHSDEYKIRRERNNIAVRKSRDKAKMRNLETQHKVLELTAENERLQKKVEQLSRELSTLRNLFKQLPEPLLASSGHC

For `COc1cc(CNC(=O)CCCC/C=C/C(C)C)ccc1O`, the compound was called inactive in assay [1], in assay [2], in [3], in assay [4], in [5] and in [6]. In addition, the result in assay [7] and in assay [8] was inactive.

Take `COc1ccccc1Oc1c(NS(=O)(=O)c2ccc(C(C)(C)C)cc2)nc(-c2ncccn2)nc1OCCO`: the result in [1], in [2], in [3] and in [6] was inactive.

As for `Cc1ccnc(N)c1`, the outcome in assay [9], in assay [10], in [11], in [12], in [13] and in assay [14] was inactive. For the same compound, the call in assay [15], in assay [16], in [17], in assay [18], in [19] and in [1] was inactive. Further, the result in assay [5] and in assay [6] was inactive. Besides, in assay [20], the AC50 is 44.6 µM (active).

With `CC(C)C1OCCN1CCOC(=O)NCCCCCCNC(=O)OCCN1CCOC1C(C)C` (stereo not given), the outcome in [1], in [2], in assay [3], in assay [5], in [6] and in [7] was inactive. Further, in assay [8], the outcome was inactive.

As to `CC/C=C\CCCCCO`, the outcome in assay [9], in assay [10], in assay [11], in assay [12], in assay [13] and in assay [14] was inactive. In addition, the result in assay [15], in [16], in [17], in assay [18], in [19] and in [1] was inactive. In addition, the outcome in assay [2], in [3], in [4], in [6] and in [7] was inactive. Also, in [20], the AC50 is 78.4 µM (active).

Turning to `CCCCCCOC(=O)CCCCCCCC(=O)OCCCCCC`, the result in [9], in assay [10], in assay [11], in assay [12], in assay [13] and in [14] was inactive. Besides, the compound was classed as inactive in assay [15], in assay [16], in assay [17], in assay [18] and in [19]. In assay [20], the AC50 is 71.6 µM (active).

As for `CNC(=O)Nc1ccc(Cl)c(Cl)c1`, the compound was called inactive in assay [1], in [2], in assay [3], in assay [4], in assay [5] and in assay [6]. Moreover, the compound was classed as inactive in assay [7] and in assay [8].

As for `C=CCN1CCc2nc(N)sc2CC1`, the call in assay [1] and in assay [2] was inactive.

With `CC(C)(C)CC(C)(C)c1ccc(OCCO)cc1`, the compound was called inactive in assay [1], in assay [2], in assay [3], in assay [4], in assay [5] and in assay [6]. For the same compound, the compound was called inactive in assay [7] and in [8]. The AC50 was 5.43 µM (active) in [2] and 35.6 µM (active) in assay [5].

As for `COC(=O)CCCC(=O)O`, the compound was called inactive in assay [1], in assay [2], in [3], in [4], in [7] and in [8].
